According to paper PMC9838217, “Structure of SALL4 zinc finger domain reveals link between AT-rich DNA binding and Okihiro syndrome”:
Residue numbers refer to the chain shown, from its start.

biological target: T1, SALL4 ZFC4 WT (HT-SELEX) (Mus musculus, UniProt Q8BX22 870-940); assay: HT-SELEX; high values mean tight binding; settings: protein: recombinant; vector His6-GST; dsDNA, one strand shown
T1 sequence: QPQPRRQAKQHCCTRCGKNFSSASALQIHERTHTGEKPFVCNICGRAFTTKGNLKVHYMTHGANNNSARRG
Summary of the method: (§1)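 Binding signal is expressed as fold change in each canonical k-mer's read fraction over the initial random library. To obtain it, 1 µg of purified recombinant mouse SALL4 zinc finger cluster 4 (residues 870–940) was incubated for 10 min at room temperature with library DNA (1.5 µg first cycle, 200 ng later cycles) in 100 µl of 10 mM Tris–HCl pH 7.5, 50 mM NaCl, poly(dI-dC) and DTT. Ni2+ bead-captured complexes went through washing, PCR amplification and reselection for up to 6 cycles, in triplicate, before MiSeq sequencing and scanning for 6-mers.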

| Sequence | binding signal [fold-change vs cycle 0] |
| --- | --- |
| ATTAAG | 2.1 ± 0.107 |
| ATTCAG | 1.31 ± 0.0442 |
| CTGATC | 0.794 ± 0.0362 |
| ATCTGA | 1.33 ± 0.0639 |
| GAATGA | 1.42 ± 0.0437 |
| ACCCAG | 0.455 ± 0.0148 |
| ATCTTC | 1.42 ± 0.0263 |
| AGGCAT | 0.627 ± 0.0329 |
| AACGAA | 1.15 ± 0.0599 |
| CCAGAG | 0.463 ± 0.0303 |
| AGATGA | 1.49 ± 0.0331 |
| ATATTC | 2.62 ± 0.255 |
| TAGATA | 2.23 ± 0.154 |
| AGGGCA | 0.305 ± 0.031 |
| GTGCTA | 0.592 ± 0.0163 |
| GCCTAC | 0.304 ± 0.0224 |
| GATACC | 0.884 ± 0.044 |
| CAGCAA | 0.551 ± 0.0466 |
| AATAGG | 1.27 ± 0.0647 |
| ACTGAT | 1.4 ± 0.115 |

| Sequence | binding signal [fold-change vs cycle 0] |
| --- | --- |
| CCTTGA | 0.879 ± 0.0172 |
| AAACCG | 0.532 ± 0.0183 |
| AGTCTC | 0.837 ± 0.0339 |
| AGATAG | 1.35 ± 0.0403 |
| TATAGA | 2.35 ± 0.163 |
| TCCCCA | 0.461 ± 0.0365 |
| AAAGGG | 0.754 ± 0.0569 |
| CATCGA | 0.706 ± 0.0155 |
| AAACGC | 0.392 ± 0.00979 |
| CATCAA | 1.23 ± 0.0349 |
| ACACGT | 0.75 ± 0.0296 |
| AGAGGG | 0.489 ± 0.0115 |
| ACGACC | 0.308 ± 0.026 |
| GTCGTA | 0.571 ± 0.0216 |
| TATGGA | 1.65 ± 0.0906 |
| ATGTCA | 1.23 ± 0.0617 |
| CTTAAC | 1.38 ± 0.0537 |
| GATGAC | 0.865 ± 0.0236 |
| GACATA | 1.19 ± 0.0463 |
| AGAGTC | 0.786 ± 0.0201 |

biological target: T2, SALL4 ZFC4 R900W (HT-SELEX) (Mus musculus, UniProt Q8BX22 870-940, R900W); assay: HT-SELEX; high values mean tight binding; settings: protein: recombinant; vector His6-GST; dsDNA, one strand shown
T2 sequence: T1 sequence with R31W
Summary of the method: as §1

| Sequence | binding signal [fold-change vs cycle 0] |
| --- | --- |
| ATTAAG | 2.09 ± 0.139 |
| ATTCAG | 1.44 ± 0.0342 |
| CTGATC | 0.948 ± 0.0293 |
| ATCTGA | 1.39 ± 0.0686 |
| GAATGA | 1.57 ± 0.0566 |
| ACCCAG | 0.526 ± 0.0133 |
| ATCTTC | 1.58 ± 0.0645 |
| AGGCAT | 0.715 ± 0.0142 |
| AACGAA | 1.28 ± 0.0641 |
| CCAGAG | 0.544 ± 0.0428 |
| AGATGA | 1.6 ± 0.074 |
| ATATTC | 1.95 ± 0.1 |
| TAGATA | 2.04 ± 0.12 |
| AGGGCA | 0.354 ± 0.00942 |
| GTGCTA | 0.69 ± 0.007 |
| GCCTAC | 0.368 ± 0.00435 |
| GATACC | 0.969 ± 0.034 |
| CAGCAA | 0.641 ± 0.0279 |
| AATAGG | 1.39 ± 0.0729 |
| ACTGAT | 1.51 ± 0.108 |

| Sequence | binding signal [fold-change vs cycle 0] |
| --- | --- |
| CCTTGA | 1.041 ± 0.00922 |
| AAACCG | 0.604 ± 0.0163 |
| AGTCTC | 0.9527 ± 0.00762 |
| AGATAG | 1.5 ± 0.0704 |
| TATAGA | 2.02 ± 0.132 |
| TCCCCA | 0.533 ± 0.0451 |
| AAAGGG | 0.891 ± 0.0422 |
| CATCGA | 0.749 ± 0.0387 |
| AAACGC | 0.449 ± 0.0166 |
| CATCAA | 1.37 ± 0.0542 |
| ACACGT | 0.89 ± 0.061 |
| AGAGGG | 0.556 ± 0.0501 |
| ACGACC | 0.378 ± 0.0333 |
| GTCGTA | 0.663 ± 0.0204 |
| TATGGA | 1.46 ± 0.0813 |
| ATGTCA | 1.34 ± 0.0399 |
| CTTAAC | 1.58 ± 0.0426 |
| GATGAC | 0.962 ± 0.0544 |
| GACATA | 1.28 ± 0.0199 |
| AGAGTC | 0.925 ± 0.0489 |

biological target: T3, SALL4 ZFC4 G921D (HT-SELEX) (Mus musculus, UniProt Q8BX22 870-940, G921D); assay: HT-SELEX; high values mean tight binding; settings: protein: recombinant; vector His6-GST; dsDNA, one strand shown
T3 sequence: T1 sequence with G52D
Summary of the method: as §1

| Sequence | binding signal [fold-change vs cycle 0] |
| --- | --- |
| ATTAAG | 1.82 ± 0.22 |
| ATTCAG | 1.36 ± 0.0925 |
| CTGATC | 1.02 ± 0.0279 |
| ATCTGA | 1.35 ± 0.119 |
| GAATGA | 1.43 ± 0.0639 |
| ACCCAG | 0.628 ± 0.0574 |
| ATCTTC | 1.46 ± 0.104 |
| AGGCAT | 0.816 ± 0.0443 |
| AACGAA | 1.24 ± 0.054 |
| CCAGAG | 0.625 ± 0.0553 |
| AGATGA | 1.46 ± 0.104 |
| ATATTC | 1.78 ± 0.19 |
| TAGATA | 1.84 ± 0.212 |
| AGGGCA | 0.51 ± 0.0852 |
| GTGCTA | 0.796 ± 0.0354 |
| GCCTAC | 0.499 ± 0.0602 |
| GATACC | 1.04 ± 0.0218 |
| CAGCAA | 0.737 ± 0.0707 |
| AATAGG | 1.32 ± 0.0667 |
| ACTGAT | 1.43 ± 0.137 |

| Sequence | binding signal [fold-change vs cycle 0] |
| --- | --- |
| CCTTGA | 1.05 ± 0.0247 |
| AAACCG | 0.705 ± 0.0593 |
| AGTCTC | 1 ± 0.0392 |
| AGATAG | 1.43 ± 0.117 |
| TATAGA | 1.81 ± 0.192 |
| TCCCCA | 0.593 ± 0.0323 |
| AAAGGG | 0.879 ± 0.0118 |
| CATCGA | 0.854 ± 0.0254 |
| AAACGC | 0.58 ± 0.0501 |
| CATCAA | 1.32 ± 0.0556 |
| ACACGT | 0.954 ± 0.0298 |
| AGAGGG | 0.655 ± 0.0298 |
| ACGACC | 0.508 ± 0.0872 |
| GTCGTA | 0.752 ± 0.0439 |
| TATGGA | 1.37 ± 0.0965 |
| ATGTCA | 1.32 ± 0.0617 |
| CTTAAC | 1.42 ± 0.0747 |
| GATGAC | 1.01 ± 0.0406 |
| GACATA | 1.25 ± 0.0289 |
| AGAGTC | 0.995 ± 0.0509 |
